Consider 37 molecules from the supplement of paper PMC7695840.

The test system of assay [1] is Staphylococcus aureus MW2 delta-mecA (mecA-). The experiment in a line: normalized GFP fluorescence (growth of mecA- strain) (fraction of control range); higher = more growth of mecA- strain. To be noted: compound concentration: 150 uM; cefoxitin: subinhibitory; fluorescent label: GFP. Put shortly: (§1)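 Fluorescence from DsRed (540/590) and GFP (485/520) was recorded after 20 h of static growth at 37 °C and 90% humidity. The wells held a 1:1 mix of pre-induced S. aureus MW2 cells, gene-bearing with DsRed and gene-deleted with GFP, in LB with a daily-set subinhibitory antibiotic dose, dispensed at 5 µL/well onto 150 μM compound (1.5% DMSO) in 1536-well plates, single replicate. Each channel was scaled per plate between single-strain control medians, excluding plates with high untreated ratios and rows with DsRed/GFP >10.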

Assay [2] concerns Staphylococcus aureus MW2 (mecA+). As to the kind of experiment: normalized DsRed fluorescence (growth of mecA+ strain) (fraction of control range); higher = more growth of mecA+ strain. To be noted: compound concentration: 150 uM; cefoxitin: subinhibitory; fluorescent label: DsRed. An outline of the steps:
as §1

Structures can show the parent of a compound that is named as a salt.

As for `CN(C)CCC[C@@]1(c2ccc(F)cc2)OCc2cc(C#N)ccc21`, the “normalized GFP fluorescence” value in assay [1] amounted to 0.12. Besides, the “normalized DsRed fluorescence” value in assay [2] was 0.762.

Turning to `Cc1ncc(C[n+]2csc(CCO)c2C)c(N)n1`, the “normalized GFP fluorescence” value in assay [1] is 0.111. Besides, in assay [2], the “normalized DsRed fluorescence” value came out at 1.23.

With `CC(O)C(=O)O.N` (centres undefined), the “normalized GFP fluorescence” value in assay [1] amounted to 0.217. Further, the “normalized DsRed fluorescence” value in assay [2] amounted to 0.837.

Consider `COC(=O)C1=C(C)NC(C)=C(C(=O)OCCN(C)Cc2ccccc2)C1c1cccc([N+](=O)[O-])c1` (centres undefined), for which, in assay [1], the “normalized GFP fluorescence” value is -0.00636. In addition, the “normalized DsRed fluorescence” value in assay [2] was determined as 1.02.

With `NC(=O)c1cccnc1` [Nicotinamide (Niacinamide)], in assay [1], the “normalized GFP fluorescence” value amounted to 0.478. For the same molecule, the “normalized DsRed fluorescence” value in assay [2] turned out to be 0.458.

With `COc1ccc2cc([C@H](C)C(=O)O)ccc2c1` [Naproxen (Aleve)], the “normalized GFP fluorescence” value in assay [1] worked out at 0.0134. For the same molecule, in assay [2], the “normalized DsRed fluorescence” value was determined as 0.825.

For the molecule `CCN(CC)CCNC(=O)c1cc(Cl)c(N)cc1OC`, the “normalized GFP fluorescence” value in assay [1] stood at 0.639. The “normalized DsRed fluorescence” value in assay [2] is 0.756.

As to `CC(C)Cc1ccc([C@H](C)C(=O)O)cc1`, the “normalized GFP fluorescence” value in assay [1] turned out to be 0.21. Moreover, the “normalized DsRed fluorescence” value in assay [2] was found to be 0.388.

For the molecule `Cc1cn([C@H]2C=C[C@@H](CO)O2)c(=O)[nH]c1=O`, the “normalized GFP fluorescence” value in assay [1] worked out at 0.779. The “normalized DsRed fluorescence” value in assay [2] stood at 0.601.

As for `OCCN(CCO)c1nc(N2CCCCC2)c2nc(N(CCO)CCO)nc(N3CCCCC3)c2n1`, the “normalized GFP fluorescence” value in assay [1] was 0.523. Besides, in assay [2], the “normalized DsRed fluorescence” value was 0.744.

With `CC(C)(C(=O)O)c1ccc(C(O)CCCN2CCC(C(O)(c3ccccc3)c3ccccc3)CC2)cc1` (centres undefined), the “normalized GFP fluorescence” value in assay [1] turned out to be 0.393. The “normalized DsRed fluorescence” value in assay [2] worked out at 1.03.

As to `Clc1ccc(C(c2ccccc2Cl)C(Cl)Cl)cc1` (centres undefined), in assay [1], the “normalized GFP fluorescence” value was 0.148. Also, the “normalized DsRed fluorescence” value in assay [2] was found to be 0.731.

In the case of `CN(C)CCc1c[nH]c2ccc(Cn3cncn3)cc12`, the “normalized GFP fluorescence” value in assay [1] was determined as 0.425. Moreover, the “normalized DsRed fluorescence” value in assay [2] was 0.751.

In the case of `CC[N+](CC)(CC)CCOc1cccc(OCC[N+](CC)(CC)CC)c1OCC[N+](CC)(CC)CC`, the “normalized GFP fluorescence” value in assay [1] was determined as 0.163. Also, in assay [2], the “normalized DsRed fluorescence” value turned out to be 0.336.

Take `CCOC(=O)[C@H](CCc1ccccc1)N[C@@H](C)C(=O)N1[C@H](C(=O)O)C[C@H]2CCCC[C@@H]21`: the “normalized GFP fluorescence” value in assay [1] amounted to 0.598. Moreover, in assay [2], the “normalized DsRed fluorescence” value was found to be 0.51.

As to `CCOC(=O)[C@H](CCc1ccccc1)N[C@H]1CCc2ccccc2N(CC(=O)O)C1=O`, the “normalized GFP fluorescence” value in assay [1] was -0.00401. Further, the “normalized DsRed fluorescence” value in assay [2] amounted to 1.44.

Regarding `NCCc1c[nH]cn1`, the “normalized GFP fluorescence” value in assay [1] amounted to 0.621. For the same molecule, the “normalized DsRed fluorescence” value in assay [2] was determined as 0.661.

As to `CCN(CC)CCOc1ccc2c(c1)C(=O)c1cc(OCCN(CC)CC)ccc1-2`, in assay [1], the “normalized GFP fluorescence” value was 0.282. The “normalized DsRed fluorescence” value in assay [2] was 0.512.

Regarding `CC(=O)Oc1ccc(C(c2ccc(OC(C)=O)cc2)c2ccccn2)cc1`, the “normalized GFP fluorescence” value in assay [1] amounted to 0.399. Further, the “normalized DsRed fluorescence” value in assay [2] was 0.669.

With `O=C(Nc1cccc2c(=O)cc(-c3nnn[nH]3)oc12)c1ccc(OCCCCc2ccccc2)cc1` [Pranlukast], in assay [1], the “normalized GFP fluorescence” value stood at 0.0957. The “normalized DsRed fluorescence” value in assay [2] is 0.714.

For `O.O.O.O.O.O.O.O.O.O.O.O.O.O.O.O.O.O.O.O.O=S(=O)([O][Al])OC[C@H]1O[C@@](COS(=O)(=O)[O][Al])(O[C@H]2O[C@H](COS(=O)(=O)[O][Al])[C@@H](OS(=O)(=O)[O][Al])[C@H](OS(=O)(=O)[O][Al])[C@H]2OS(=O)(=O)[O][Al])[C@@H](OS(=O)(=O)[O][Al])[C@@H]1OS(=O)(=O)[O][Al].[Al]`, in assay [1], the “normalized GFP fluorescence” value turned out to be 0.405. Also, in assay [2], the “normalized DsRed fluorescence” value was 0.842.

`CCn1cc(C(=O)O)c(=O)c2cc(F)c(N3CCNCC3)nc21` [Enoxacin (Penetrex)]: the “normalized GFP fluorescence” value in assay [1] was 0.206. Further, the “normalized DsRed fluorescence” value in assay [2] worked out at 0.928.

Turning to `OC[C@H]1O[C@@H](O[C@@H]2[C@@H](CO)O[C@](O)(CO)[C@H]2O)[C@H](O)[C@@H](O)[C@H]1O`, the “normalized GFP fluorescence” value in assay [1] stood at 0.29. Besides, the “normalized DsRed fluorescence” value in assay [2] stood at 0.712.

As to `Clc1cccc(Cl)c1NC1=NCCN1`, in assay [1], the “normalized GFP fluorescence” value was determined as 0.205. Also, the “normalized DsRed fluorescence” value in assay [2] amounted to 0.663.

In the case of `C#C[C@]1(OC(C)=O)CC[C@H]2[C@@H]3CCC4=CC(=NO)CC[C@@H]4[C@H]3CC[C@@]21CC` (mixture of isomers), the “normalized GFP fluorescence” value in assay [1] amounted to 0.0291. For the same molecule, the “normalized DsRed fluorescence” value in assay [2] is 0.642.

Regarding `COc1cc(C(=O)NS(=O)(=O)c2ccccc2C)ccc1Cc1cn(C)c2ccc(NC(=O)OC3CCCC3)cc12` [Zafirlukast (Accolate)], in assay [1], the “normalized GFP fluorescence” value is -0.00168. Besides, the “normalized DsRed fluorescence” value in assay [2] came to 0.0292.

For the molecule `C#C[C@]1(OC(C)=O)CC[C@H]2[C@@H]3CCC4=C[C@@H](OC(C)=O)CC[C@@H]4[C@H]3CC[C@@]21C`, the “normalized GFP fluorescence” value in assay [1] turned out to be 0.192. Besides, in assay [2], the “normalized DsRed fluorescence” value amounted to 0.568.

`COc1cc2c(cc1OC)CC(=O)N(CCCN(C)C[C@H]1Cc3cc(OC)c(OC)cc31)CC2` [Ivabradine HCl (Procoralan)]: the “normalized GFP fluorescence” value in assay [1] was found to be 0.478. The “normalized DsRed fluorescence” value in assay [2] is 0.555.

Take `CC(C)(C)NCC(O)c1ccc(O)c(CO)c1` (centres undefined) [Salbutamol sulfate (Albuterol)]: in assay [1], the “normalized GFP fluorescence” value turned out to be 0.318. Further, the “normalized DsRed fluorescence” value in assay [2] came out at 0.695.

Consider `CN1CCC(OC(c2ccccc2)c2ccccc2)CC1`, for which, in assay [1], the “normalized GFP fluorescence” value turned out to be 0.0847. Besides, the “normalized DsRed fluorescence” value in assay [2] was found to be 1.1.

Regarding `Cc1c2oc3c(C)ccc(C(=O)N[C@@H]4C(=O)N[C@H](C(C)C)C(=O)N5CCC[C@H]5C(=O)N(C)CC(=O)N(C)[C@@H](C(C)C)C(=O)O[C@@H]4C)c3nc-2c(C(=O)N[C@@H]2C(=O)N[C@H](C(C)C)C(=O)N3CCC[C@H]3C(=O)N(C)CC(=O)N(C)[C@@H](C(C)C)C(=O)O[C@@H]2C)c(N)c1=O`, the “normalized GFP fluorescence” value in assay [1] was -0.00268. In addition, in assay [2], the “normalized DsRed fluorescence” value stood at 0.0533.

Regarding `CC[C@@H]([C@H](C)O)n1ncn(-c2ccc(N3CCN(c4ccc(OC[C@@H]5CO[C@@](Cn6cncn6)(c6ccc(F)cc6F)C5)cc4)CC3)cc2)c1=O` [Posaconazole], the “normalized GFP fluorescence” value in assay [1] is 0.833. Also, the “normalized DsRed fluorescence” value in assay [2] is 0.572.

For `O=C1CN(/N=C/c2ccc([N+](=O)[O-])o2)C(=O)N1`, the “normalized GFP fluorescence” value in assay [1] was 0.0054. Moreover, the “normalized DsRed fluorescence” value in assay [2] is 0.0533.

`CCC1(c2ccccc2)C(=O)NCNC1=O`: the “normalized GFP fluorescence” value in assay [1] was 0.33. The “normalized DsRed fluorescence” value in assay [2] was 0.811.

As for `CN1CCCN=C1/C=C/c1cccc(O)c1`, the “normalized GFP fluorescence” value in assay [1] is 0.279. In addition, in assay [2], the “normalized DsRed fluorescence” value worked out at 0.787.

With `CCc1cc(C(N)=S)ccn1`, in assay [1], the “normalized GFP fluorescence” value stood at 0.386. In assay [2], the “normalized DsRed fluorescence” value turned out to be 0.65.

For `CN1CCC(=C2c3ccccc3CCc3sccc32)CC1` [Pizotifen malate], the “normalized GFP fluorescence” value in assay [1] worked out at 0.00361. In addition, the “normalized DsRed fluorescence” value in assay [2] came out at 1.4.
